Molecules are shown by their SMILES. Records with an inconclusive call do not appear. Activity calls are given as the source filed them. Calls follow the shape of the dose curve; as a rule, active = well fitted cell-killing curve with a large enough effect; inconclusive = small, poorly fitted or top-dose-only effect; inactive = flat fitted curve, though single readings scatter.

This assay can be described thus: PC3M Cytotoxicity Assay for Compounds that Inhibit the Perinuclear Compartment. The following applies: PC3M-GFP viability, ATPLite luminescence, 24 h. The source says: The perinucleolar compartment (PNC) is a non-membrane-bound nuclear subdomain that is associated with but structurally distinct from the nucleolus. The PNC is a heritable trait, in which the number of PNCs per cell in daughter cells often mimics that of their mother cells. The PNC is heterogeneous in shape, is stable through interphase, disassembles during mitosis, and reassembles in early G1. The PNC is concentrated with newly synthesized RNA polymerase III (pol III) RNAs (MRP RNA, RNAse P H1 RNA, hY RNAs[hY1, 2, 5], Alu RNA, and SRP [7SL] RNA) and RNA binding proteins (nucleolin, PTB, CUG-BP, KSRP, Raver1, Raver2, and Rod). […] Extensive in vitro studies have shown that the PNC is unique to tumor cells and preferentially forms in tumor cells derived from solid tissues. Examination of cancer cell lines from various origins and malignant capacities has shown that PNC prevalence correlates with the malignancy of tumors and has the potential to be developed as a pan-cancer prognostic marker. […] Although the PNC is associated with a DNA locus and a handful of components have been identified, much remains to be investigated regarding the structure and function of the PNC and its mechanistic link to cancer. We have previously shown that PNC prevalence reduction is a valid strategy to identify compounds that can be used to study the structure and function of the PNC. It is necessary, however, to create a screening platform that is able to test a large number of compounds in an automated fashion. Here we report the development and robustness of an automated whole-cell phenotypic image-based screening assay that is capable of identifying such compounds. We conducted a followup assay to measure the effect of the lead candidates on cell health by measuring ATP levels (ATPLite). The highly metastatic PC3M-GFP reporter cell line was used in this study. NIH Chemical Genomics Center [NCGC] NIH Molecular Libraries Probe Centers Network [MLPCN] MLPCN Grant: MH082371-01A2 Assay Submitter (PI): Sui Huang, Northwestern University, Feinberg School of Medicine, Cell and Molecular Biology, Chicago, Illinois.
1. Cells at a density of 75-90% confluency in T175 flasks were harvested using 7 ml TrypLE Express cell dissociation reagent. After dissociation (5 minutes room temperature incubation) 10 ml of complete media was added to the TrypLE/cell suspension. The liquid was transferred to a 50 ml Conical tube and cells were pelleted at 1000 RPM for 5 min. Supernatant was removed and cells were resuspended to a final density of 150-200 cells/ul in complete media. 2. Cells were plated in 5 ul volume (2000 cells/well) into 1536 well White solid bottom plates and allowed to recover and adhere at 37 C in a humidified 5% CO2 incubator for 4 hours. 3. After 4 hour incubation, compound libraries (23 nl of […] in columns 5-48) were transferred to the plates in duplicate using a 1536 well pintool. Camptothecin positive control (59 uM final) was added to column 2 and 1:3 dilutions of camptothecin was added to column 3. DMSO negative controls were present in columns 1 and 4. 4. After a 24 hour incubation in the 37 C incubator, all wells were treated with 3 ul of ATPLite reagent using a multidrop combi dispenser (ThermoFisher). Bubbles that formed during dispensing were removed by spinning the plates for 1 minutre at 1500 RPM on a table top centrifuge. 5. Luminescencent signal was detected on a Viewlux CCD based imager (PerkinElmer) with a clear filter and a 30 second integration time. The PC3M cell line stably expressing the PTB-GFP was provided by Sui Huang of Northwestern University. The media and cell culture reagents were purchased from Invitrogen (Carlsbad, CA), ATPLite came from PerkinElmer.
A general note: In ATP-based viability assays light output follows the ATP content of the culture.
For the molecule `N=c1c2c(-c3ccccc3)c(-c3ccccc3)n(Cc3ccco3)c2ncn1Cc1ccco1`, the Potency is 19.9 µM (active).

In the case of `N=c1c2c(-c3ccccc3)c(-c3ccccc3)n(Cc3ccco3)c2ncn1Cc1ccccc1`, the Potency was 19.9 µM (active).

With `N=c1c2c(-c3ccccc3)c(-c3ccccc3)n(Cc3ccccc3)c2ncn1CCCn1ccnc1`, the Potency was 19.9 µM (active).

As to `N=c1c2c(-c3ccccc3)c(-c3ccccc3)n(Cc3ccco3)c2ncn1CCO`, the Potency was 19.9 µM (active).

With `N=c1c2c(-c3ccccc3)c(-c3ccccc3)n(Cc3ccco3)c2ncn1CCCn1ccnc1`, the Potency is 25 µM (active).

In the case of `CC(C)Cn1cnc2c(c(-c3ccccc3)c(-c3ccccc3)n2Cc2ccco2)c1=N`, the Potency was 19.9 µM (active).

These data come from PubChem BioAssay AID540362 (National Center for Advancing Translational Sciences (NCATS), 2011).
